# Data as given in publication PMC5540273 (PLoS ONE, 2017).
# Where two headings read alike, the source gives them in different places.
# What was measured:
# AAK1 = conditions: n = 1
# ABL1-nonphosphorylated = conditions: concentration: 1 μM, replicates: in singlicate; n = 1
# ABL1-phosphorylated = conditions: concentration: 1 μM, replicates: in singlicate; n = 1
# ABL2 = conditions: concentration: 1 μM, replicates: in singlicate; n = 1
# ACVR1B = conditions: concentration: 1 μM, replicates: in singlicate; n = 1
# ACVR1 = conditions: concentration: 1 μM, replicates: in singlicate; n = 1
# ACVR2A = conditions: concentration: 1 μM, replicates: in singlicate; n = 1
# ACVR2B = conditions: concentration: 1 μM, replicates: in singlicate; n = 1
# ACVRL1 = conditions: concentration: 1 μM, replicates: in singlicate; n = 1
# ADCK3 = test system: T1, ADCK3; conditions: concentration: 1 μM, replicates: in singlicate; n = 1
# T1 construct: gene CABC1
# ADCK4 = conditions: concentration: 1 μM, replicates: in singlicate; n = 1
# AKT1 = conditions: concentration: 1 μM, replicates: in singlicate; n = 1
# AKT2 = conditions: concentration: 1 μM, replicates: in singlicate; n = 1
# AKT3 = conditions: concentration: 1 μM, replicates: in singlicate; n = 1
# ALK = conditions: concentration: 1 μM, replicates: in singlicate; n = 1
# AMPK-alpha1 = test system: T2, AMPK-alpha1; conditions: concentration: 1 μM, replicates: in singlicate; n = 1
# T2 construct: gene PRKAA1
# AMPK-alpha2 = test system: T3, AMPK-alpha2; conditions: concentration: 1 μM, replicates: in singlicate; n = 1
# T3 construct: gene PRKAA2
# ANKK1 = conditions: concentration: 1 μM, replicates: in singlicate; n = 1
# ARK5 = test system: T4, ARK5; conditions: concentration: 1 μM, replicates: in singlicate; n = 1
# T4 construct: gene NUAK1
# ASK1 = test system: T5, ASK1; conditions: concentration: 1 μM, replicates: in singlicate; n = 1
# T5 construct: gene MAP3K5
# [1] = concentration: 1 μM, replicates: in singlicate
# 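Further: KINOMEscan kinase panel screen.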
structure (smiles),measurement,setting,value
COc1ccc(NC(=O)c2ccoc2)cc1-c1ccc(C(=O)NCC2CC2)cc1 [GW810437],%Inh,AAK1; [1],0%
same,%Inh,ABL1-nonphosphorylated,24%
same,%Inh,ABL1-phosphorylated,1%
same,%Inh,ABL2,5%
same,%Inh,ACVR1B,4%
same,%Inh,ACVR1,0%
same,%Inh,ACVR2A,0%
same,%Inh,ACVR2B,17%
same,%Inh,ACVRL1,10%
same,%Inh,ADCK3,0%
same,%Inh,ADCK4,0%
same,%Inh,AKT1,15%
same,%Inh,AKT2,0%
same,%Inh,AKT3,0%
same,%Inh,ALK,0%
same,%Inh,AMPK-alpha1,19%
same,%Inh,AMPK-alpha2,0%
same,%Inh,ANKK1,7%
same,%Inh,ARK5,0%
same,%Inh,ASK1,30%
O=C(Nc1n[nH]c2nc(-c3cccc(O)c3)ccc12)C1CC1 [SB-711805],%Inh,AAK1; [1],33%
same,%Inh,ABL1-nonphosphorylated,94.2%
same,%Inh,ABL1-phosphorylated,88%
same,%Inh,ABL2,27%
same,%Inh,ACVR1B,13%
same,%Inh,ACVR1,32%
same,%Inh,ACVR2A,43%
same,%Inh,ACVR2B,74%
same,%Inh,ACVRL1,0%
same,%Inh,ADCK3,0%
same,%Inh,ADCK4,0%
same,%Inh,AKT1,0%
same,%Inh,AKT2,0%
same,%Inh,AKT3,4%
same,%Inh,ALK,0%
same,%Inh,AMPK-alpha1,0%
same,%Inh,AMPK-alpha2,0%
same,%Inh,ANKK1,0%
same,%Inh,ARK5,0%
same,%Inh,ASK1,0%
CCNc1nccc(-c2c(-c3ccc(F)cc3)ncn2C2CCN(C)CC2)n1,%Inh,AAK1; [1],20%
same,%Inh,ABL1-nonphosphorylated,30%
same,%Inh,ABL1-phosphorylated,7%
same,%Inh,ABL2,0%
same,%Inh,ACVR1B,0%
same,%Inh,ACVR1,0%
same,%Inh,ACVR2A,0%
same,%Inh,ACVR2B,0%
same,%Inh,ACVRL1,0%
same,%Inh,ADCK3,12%
same,%Inh,ADCK4,8%
same,%Inh,AKT1,4%
same,%Inh,AKT2,0%
same,%Inh,AKT3,0%
same,%Inh,ALK,0%
same,%Inh,AMPK-alpha1,0%
same,%Inh,AMPK-alpha2,0%
same,%Inh,ANKK1,0%
same,%Inh,ARK5,0%
same,%Inh,ASK1,15%
Cn1cc(-c2ccc3c(c2)CCN3C(=O)Cc2cc(F)cc(C(F)(F)F)c2)c2c(N)ncnc21 [GSK2635225],%Inh,AAK1; [1],10%
same,%Inh,ABL1-nonphosphorylated,78%
same,%Inh,ABL1-phosphorylated,15%
same,%Inh,ABL2,40%
same,%Inh,ACVR1B,0%
same,%Inh,ACVR1,0%
same,%Inh,ACVR2A,0%
same,%Inh,ACVR2B,12%
same,%Inh,ACVRL1,0%
same,%Inh,ADCK3,17%
same,%Inh,ADCK4,10%
same,%Inh,AKT1,0%
same,%Inh,AKT2,0%
same,%Inh,AKT3,0%
same,%Inh,ALK,0%
same,%Inh,AMPK-alpha1,3%
same,%Inh,AMPK-alpha2,21%
same,%Inh,ANKK1,25%
same,%Inh,ARK5,15%
same,%Inh,ASK1,0%
Fc1cc(Cl)ccc1Nc1ccnc2cc(-c3ccc(CN4CCOCC4)o3)ccc12 [GW560109],%Inh,AAK1; [1],0%
same,%Inh,ABL1-nonphosphorylated,99.5%
same,%Inh,ABL1-phosphorylated,99.8%
same,%Inh,ABL2,96.4%
same,%Inh,ACVR1B,0%
same,%Inh,ACVR1,86%
same,%Inh,ACVR2A,22%
same,%Inh,ACVR2B,88%
same,%Inh,ACVRL1,65%
same,%Inh,ADCK3,0%
same,%Inh,ADCK4,13%
same,%Inh,AKT1,0%
same,%Inh,AKT2,0%
same,%Inh,AKT3,19%
same,%Inh,ALK,62%
same,%Inh,AMPK-alpha1,0%
same,%Inh,AMPK-alpha2,21%
same,%Inh,ANKK1,16%
same,%Inh,ARK5,4%
same,%Inh,ASK1,16%
CC(C)NCC(Cc1ccccc1)NC(=O)c1cc(Br)c(-c2ccnc3[nH]ccc23)s1.Cl.Cl (stereo not shown) [GSK1383281],%Inh,AAK1; [1],25%
same,%Inh,ABL1-nonphosphorylated,0%
same,%Inh,ABL1-phosphorylated,14%
same,%Inh,ABL2,5%
same,%Inh,ACVR1B,0%
same,%Inh,ACVR1,0%
same,%Inh,ACVR2A,0%
same,%Inh,ACVR2B,0%
same,%Inh,ACVRL1,0%
same,%Inh,ADCK3,14%
same,%Inh,ADCK4,87%
same,%Inh,AKT1,90%
same,%Inh,AKT2,73%
same,%Inh,AKT3,86%
same,%Inh,ALK,32%
same,%Inh,AMPK-alpha1,57%
same,%Inh,AMPK-alpha2,41%
same,%Inh,ANKK1,17%
same,%Inh,ARK5,62%
same,%Inh,ASK1,0%
COc1ccc(C2=C(Nc3cccc(O)c3)C(=O)NC2=O)cc1 [SB-390766],%Inh,AAK1; [1],20%
same,%Inh,ABL1-nonphosphorylated,0%
same,%Inh,ABL1-phosphorylated,0%
same,%Inh,ABL2,13%
same,%Inh,ACVR1B,0%
same,%Inh,ACVR1,0%
same,%Inh,ACVR2A,0%
same,%Inh,ACVR2B,0%
same,%Inh,ACVRL1,0%
same,%Inh,ADCK3,0%
same,%Inh,ADCK4,9%
same,%Inh,AKT1,0%
same,%Inh,AKT2,12%
same,%Inh,AKT3,0%
same,%Inh,ALK,73%
same,%Inh,AMPK-alpha1,100%
same,%Inh,AMPK-alpha2,10%
same,%Inh,ANKK1,32%
same,%Inh,ARK5,0%
same,%Inh,ASK1,35%
O=C(O)C(F)(F)F.O=c1[nH]ccc2nc(N[C@@H]3CCNC3)nc(Nc3cc(Cl)cc(Cl)c3)c12 [GSK2188764],%Inh,AAK1; 1 µM,89%
same,%Inh,ABL1-nonphosphorylated,9%
same,%Inh,ABL1-phosphorylated,11%
same,%Inh,ABL2,0%
same,%Inh,ACVR1B,0%
same,%Inh,ACVR1,0%
same,%Inh,ACVR2A,0%
same,%Inh,ACVR2B,0%
same,%Inh,ACVRL1,0%
same,%Inh,ADCK3,25%
same,%Inh,ADCK4,14%
same,%Inh,AKT1,0%
same,%Inh,AKT2,0%
same,%Inh,AKT3,0%
same,%Inh,ALK,90.5%
same,%Inh,AMPK-alpha1,87%
same,%Inh,AMPK-alpha2,90%
same,%Inh,ANKK1,97.1%
same,%Inh,ARK5,99.5%
same,%Inh,ASK1,0%
Cl.Cl.NC(CNC(=O)c1cc(Br)c(-c2ccnc3[nH]ccc23)s1)c1ccccc1 (stereo not shown) [GSK1322949],%Inh,AAK1; [1],82%
same,%Inh,ABL1-nonphosphorylated,21%
same,%Inh,ABL1-phosphorylated,10%
same,%Inh,ABL2,25%
same,%Inh,ACVR1B,0%
same,%Inh,ACVR1,38%
same,%Inh,ACVR2A,0%
same,%Inh,ACVR2B,10%
same,%Inh,ACVRL1,0%
same,%Inh,ADCK3,40%
same,%Inh,ADCK4,76%
same,%Inh,AKT1,66%
same,%Inh,AKT2,15%
same,%Inh,AKT3,88%
same,%Inh,ALK,59%
same,%Inh,AMPK-alpha1,73%
same,%Inh,AMPK-alpha2,46%
same,%Inh,ANKK1,38%
same,%Inh,ARK5,0%
same,%Inh,ASK1,0%
CCn1cnc2c(NCc3ccccc3)ncnc21 [SKF-96418],%Inh,AAK1; [1],0%
same,%Inh,ABL1-nonphosphorylated,21%
same,%Inh,ABL1-phosphorylated,9%
same,%Inh,ABL2,0%
same,%Inh,ACVR1B,0%
same,%Inh,ACVR1,0%
same,%Inh,ACVR2A,0%
same,%Inh,ACVR2B,0%
same,%Inh,ACVRL1,0%
same,%Inh,ADCK3,0%
same,%Inh,ADCK4,0%
same,%Inh,AKT1,0%
same,%Inh,AKT2,0%
same,%Inh,AKT3,0%
same,%Inh,ALK,0%
same,%Inh,AMPK-alpha1,3%
same,%Inh,AMPK-alpha2,0%
same,%Inh,ANKK1,0%
same,%Inh,ARK5,0%
same,%Inh,ASK1,0%
CC(C)c1nc(-c2cccc(NS(=O)(=O)c3c(F)cccc3F)c2)c(-c2ccnc(Nc3ccc(N4CCOCC4)nc3)n2)s1.Cl [GSK1723980],%Inh,AAK1; [1],7%
same,%Inh,ABL1-nonphosphorylated,99.7%
same,%Inh,ABL1-phosphorylated,95.6%
same,%Inh,ABL2,99.4%
same,%Inh,ACVR1B,89%
same,%Inh,ACVR1,95.9%
same,%Inh,ACVR2A,0%
same,%Inh,ACVR2B,81%
same,%Inh,ACVRL1,83%
same,%Inh,ADCK3,100%
same,%Inh,ADCK4,100%
same,%Inh,AKT1,0%
same,%Inh,AKT2,11%
same,%Inh,AKT3,0%
same,%Inh,ALK,19%
same,%Inh,AMPK-alpha1,74%
same,%Inh,AMPK-alpha2,91.4%
same,%Inh,ANKK1,5%
same,%Inh,ARK5,1%
same,%Inh,ASK1,0%
